Assay [1] can be described thus: NCI Yeast Anticancer Drug Screen. Data for the rad50 strain (AID 155).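 Also: 0% = growth of vehicle-only cultures of the same strain.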 The settings on record: S. cerevisiae rad50 strain growth inhibition; at 50.0 µM; active compounds read high. In short, it runs like this: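 A DNA repair-deficient yeast mutant serves as the test organism; compound-induced growth inhibition is calculated against vehicle-treated cells.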
A short description of assay [2]: NCI Yeast Anticancer Drug Screen. Data for the mec2-1 strain (AID 157). The settings on record: S. cerevisiae mec2-1 strain, at 50.0 µM, active compounds read high. The gist of the method:
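mec2-1 yeast strain, carrying an alteration in DNA damage repair or cell cycle control, was exposed to compounds; growth inhibition was measured relative to vehicle-treated controls.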

The nature of assay [3]: NCI Yeast Anticancer Drug Screen. Data for the sgs1 mgt1 strain (AID 161).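 Also: 0% = growth of cultures given vehicle only.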 As to conditions: S. cerevisiae sgs1 mgt1 strain, at 50.0 µM, active compounds read high. In short, it runs like this: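 Growth of a repair-deficient yeast mutant was monitored after compound treatment and expressed as inhibition relative to vehicle-treated cultures.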
Assay [4] can be described thus: NCI Yeast Anticancer Drug Screen. Data for the cln2 rad14 strain (AID 165).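 Also: 0% = growth equal to vehicle treated cultures.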 As to conditions: S. cerevisiae cln2 rad14 strain, at 50.0 µM, active compounds read high. The gist of the method:
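Yeast carrying cln2 and rad14 alterations (cell cycle control and DNA damage repair) were exposed to compounds. Growth inhibition was measured against vehicle-treated controls.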

Assay [5] is described as follows: NCI Yeast Anticancer Drug Screen. Data for the bub3 strain (AID 167). As to conditions: S. cerevisiae bub3 mutant strain, at 50.0 µM, active compounds read high. The gist of the method: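 Inhibition values come from growth of compound-treated mutant yeast normalised to vehicle-treated controls.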
Assay [6] in a line: NCI Yeast Anticancer Drug Screen. Data for the mlh1 rad18 strain (AID 175). The settings on record: S. cerevisiae mlh1 rad18 strain growth inhibition; at 50.0 µM; active compounds read high. The gist of the method:
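Growth inhibition of the yeast strain was measured after compound exposure and expressed relative to vehicle-treated controls. The strain carries defined defects in DNA damage repair.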

SMILES strings stand for the structures. Several values for one entry are separate records, joined by “and”; a condition that tells them apart may be missing. Equal entries are not always repeated. Compounds without any hit were thinned out: in the full panel of roughly 79,000, 15% have a hit. A number with no mark means an inactive call. Activity calls are given as the source filed them. Rule as the data show it: active = growth inhibition above about 70%; inactive = the rest.

`N#CC1(c2ccccc2)CCCC1`: the growth inhibition in assay [1] was 5.7%; in assay [2], 8.25%; in assay [3], -4.7%; in assay [4], 11.6%; in assay [5], -4.05%; in assay [6], 2.2%.

`CCC1=C(CC2NCCc3cc(OC)c(OC)cc32)CC2c3ccccc3CCN2C1` (stereo unspecified): the growth inhibition in assay [1] is -16.8%; in assay [2] it was -26.5%; in assay [3], -42.7%; in assay [4] it was -9.75%; in assay [5], -22.8%; in assay [6] it was -16.3%.

With `COC(=O)C1C(=O)CC2N(C)C1C(C)(C)C2(C)C` (stereo unspecified), the growth inhibition is 47.9% in assay [1]; 21.4% in assay [2]; 60.6% in assay [3]; 4.8% in assay [4]; 38.4% in assay [5]; 56.1% in assay [6].

Regarding `COc1ccc2c3c([nH]c2c1)C(C)N(C)CC3` (stereo unspecified), the growth inhibition is 16.4% in assay [1]; 1.85% in assay [2]; -10.7% in assay [3]; -5.05% in assay [4]; 43.4% in assay [5]; -16.9% in assay [6].

With `O=C1SCCC1NP(=O)(Oc1ccccc1)Oc1ccccc1` (stereo unspecified), the growth inhibition in assay [1] was 5.35%; in assay [2] it was 23.1%; in assay [3] it was -1.35%; in assay [4] it was -10.9%; in assay [5], 9.25%; in assay [6] it was 21.9%.

For the compound `O=C1/C(=C\c2cc3ccccc3c3ccccc23)N2CCC1CC2`, the growth inhibition is 11.1% in assay [1]; -10.2% in assay [2]; -12% in assay [3]; -7.35% in assay [4]; -3.1% in assay [5]; 1% in assay [6].

In the case of `CC[CH2][Sn](=[O])[CH2]c1ccccc1`, the growth inhibition in assay [1] is 11.9%; in assay [2], 24.6%; in assay [3] it was 13.6%; in assay [4], 8.9%; in assay [5], 17.5%; in assay [6], -44.5%.

Regarding `COc1cc2[nH]cc(CN(C)C)c2cc1OC`, the growth inhibition was 3% in assay [1]; -0.55% in assay [2]; -11.2% in assay [3]; -18.9% in assay [4]; -0.25% in assay [5]; -7.35% in assay [6].

As for `O=P1(N(CCCl)CCCl)Oc2c(Cl)cc(Cl)c(Cl)c2Cc2c(Cl)c(Cl)cc(Cl)c2O1`, the growth inhibition in assay [1] is -15.1%; in assay [2], -31.7%; in assay [3], 2.85%; in assay [4], 0.25%; in assay [5] it was -14.2%; in assay [6], -10.7%.

As for `NC(Cc1ccccc1)c1ccccc1` (stereo unspecified), the growth inhibition in assay [1] is 3.15% and -1.6%; in assay [2], -7.3% and -0.95%; in assay [3], 0.3% and -16.8%; in assay [4] it was -36% and -23.1%; in assay [5], 5.35% and 1.75%; in assay [6], 14.8% and -0.1%.

As to `CCCCC(=O)O.[Ni]`, the growth inhibition in assay [1] was -11.2%; in assay [2], -2.65%; in assay [3] it was -9.7%; in assay [4], -32%; in assay [5], -30.9%; in assay [6], -14.1%.

On to `O=[N+]([O-])c1ccc([Se]c2ncccn2)c([N+](=O)[O-])c1`, for which the growth inhibition in assay [1] is -14.8%; in assay [2], 1.95%; in assay [3], -19.4%; in assay [4], -8.75%; in assay [5], -3.15%; in assay [6], 0.5%.

Turning to `Cc1cc(NC2=NCCO2)c2c(c1C)CCCC2`, the growth inhibition in assay [1] was -10.1%; in assay [2], -23.1%; in assay [3], -6.9%; in assay [4], 22.3%; in assay [5], -7.85%; in assay [6] it was -5.35%.

As to `C/C(=N\N(C)C)C(CN(C)C)C(c1ccccc1)c1c(O)c2ccccc2oc1=O` (stereo unspecified), the growth inhibition in assay [1] is 16.8%; in assay [2], -18.5%; in assay [3], 13.8%; in assay [4] it was 1.5%; in assay [5] it was 37.8%; in assay [6], 18.9%.

For the compound `CC(C)(C)C[C](C)(c1ccccc1)[Sn]([CH3])([CH3])[CH3]` (stereo unspecified), the growth inhibition in assay [1] was -14.2%; in assay [2], 4.9%; in assay [3] it was 8.4%; in assay [4], 6.9%; in assay [5], 1.2%; in assay [6] it was 7%.

As for `CN(C)P(=O)(N(C)C)N(C)C`, the growth inhibition in assay [1] was 23.2%; in assay [2], 6.4%; in assay [3] it was -7.05%; in assay [4] it was -16.9%; in assay [5] it was 23.6%; in assay [6], 25.1%.

On to `CCOC(=O)CC1=N/C(=N/C(=N)N[N+](=O)[O-])SC1`, for which the growth inhibition was 7.45% in assay [1]; -5.3% in assay [2]; 10.4% in assay [3]; 7.6% in assay [4]; 15.3% in assay [5]; 16% in assay [6].

Regarding `[CH3][Sn]1([CH3])[c]2ccccc2Oc2cccc[c]21`, the growth inhibition in assay [1] was -11.9%; in assay [2] it was 1.65%; in assay [3], 4.7%; in assay [4], -1.2%; in assay [5] it was 33.5%; in assay [6], -17.6%.

As for `CC(=O)CC1(OC(=O)C2C(C=C(C)C)C2(C)C)C(=O)Nc2ccccc21` (stereo unspecified), the growth inhibition in assay [1] was 40.5%; in assay [2], 16.4%; in assay [3], 18.6%; in assay [4], 8.85%; in assay [5] it was 23.1%; in assay [6], 39.5%.

For the compound `NC(=O)OCCc1c2ccccc2nc2ccccc12`, the growth inhibition in assay [1] is 19.6% and 47.6%; in assay [2], 3.75% and 51.5%; in assay [3], 11.5% and 49.9%; in assay [4] it was 2.6% and 42.4%; in assay [5], 8.15% and 34.1%; in assay [6], 16.1% and 64.5%.

Consider `CC(C)(C)C(=O)CC(=O)C(C)(C)C.[Cl][Sb]1([Cl])[c]2ccccc2Cc2cccc[c]21`, for which the growth inhibition in assay [1] is -1.05%; in assay [2] it was 23.9%; in assay [3] it was 20.1%; in assay [4], -13.8%; in assay [5] it was 0.75%; in assay [6] it was 8.95%.

As to `CC(Cc1ccccc1)NC(=O)/C=C/C(=O)O` (stereo unspecified), the growth inhibition is 5.9% in assay [1]; 4.25% in assay [2]; 9.6% in assay [3]; -6.95% in assay [4]; 36.8% in assay [5]; 11.9% in assay [6].

Regarding `CCO[C@@H]1c2cc3c(cc2[C@@H](c2cc(OC)c(O)c(OC)c2)[C@H]2C(=O)OC[C@@H]21)OCO3`, the growth inhibition in assay [1] was 88.1% (active); in assay [2], 92.2% (active); in assay [3] it was 89% (active); in assay [4], 85.2% (active); in assay [5], 88.5% (active); in assay [6] it was 87.5% (active).

For `COc1ccc(C(OCC2OC(n3ccc(NC(=O)c4ccccc4)nc3=O)CC2OP2(=S)SCCS2)(c2ccccc2)c2ccc(OC)cc2)cc1` (stereo unspecified), the growth inhibition in assay [1] is 10.6%; in assay [2], -13.1%; in assay [3], -4.1%; in assay [4], 10%; in assay [5], 37%; in assay [6], 78.7% (active).

Consider `C=CCc1c[nH]c(=S)[nH]c1=O.[Hg]`, for which the growth inhibition in assay [1] is 99.1% (active); in assay [2], 98.8% (active); in assay [3], 98.8% (active); in assay [4] it was 98.8% (active); in assay [5] it was 99% (active); in assay [6], 98.8% (active).

Take `C=CCN(CC=C)C1CCOC(OC)C1O` (stereo unspecified): the growth inhibition in assay [1] was -19.4%; in assay [2], -20.5%; in assay [3] it was -9.35%; in assay [4], -5.05%; in assay [5], -12%; in assay [6], -14.2%.

`C[N+](C)(C)Cc1cccc([N+](=O)[O-])c1`: the growth inhibition was -47.9% in assay [1]; -5.5% in assay [2]; -3.8% in assay [3]; -40.7% in assay [4]; -4% in assay [5]; 13.2% in assay [6].

Take `CC12CCC(=O)C=C1CCC1C2CCC2(C)C(OC(=O)C34C=CC(=O)C3C3C=CC4CC3)CCC12` (stereo unspecified): the growth inhibition in assay [1] was 31.4%; in assay [2] it was -1.2%; in assay [3] it was 14.3%; in assay [4], 22.6%; in assay [5] it was -4.45%; in assay [6], 19.2%.

With `CCN1C2CCC1CC(=O)C2`, the growth inhibition was 0.95% in assay [1]; 5.9% in assay [2]; -5.7% in assay [3]; -11.9% in assay [4]; -14.2% in assay [5]; 7.85% in assay [6].

Take `c1ccc([C@H]2N[C@@H]2c2ccccn2)cc1`: the growth inhibition was 22.6% in assay [1]; 32.5% in assay [2]; 32.5% in assay [3]; -4.35% in assay [4]; 19.5% in assay [5]; 13.2% in assay [6].

Regarding `CSc1nsc(-c2ccccc2)[s+]1`, the growth inhibition was 13% in assay [1]; -11.6% in assay [2]; 2.95% in assay [3]; -74.5% in assay [4]; -9.2% in assay [5]; 18% in assay [6].

As for `CCCCCCCNC(=O)CBr`, the growth inhibition in assay [1] is 44%; in assay [2], 26.2%; in assay [3], 33.4%; in assay [4], 4.75%; in assay [5], 41.2%; in assay [6] it was 46.5%.

As to `CCC[CH2][Sn]([Br])([CH2]CCC)[CH2]CCC`, the growth inhibition in assay [1] was 91.2% (active); in assay [2] it was 97.8% (active); in assay [3] it was 95.8% (active); in assay [4] it was 96% (active); in assay [5], 89.4% (active); in assay [6], 97.3% (active).

Consider `O=[N+]([O-])O.[Tl]`, for which the growth inhibition is -5.5% in assay [1]; -23.2% in assay [2]; -16.8% in assay [3]; 6.8% in assay [4]; -19.4% in assay [5]; -18.4% in assay [6].

`O=C(OCC1CCCN2CCCCC12)c1cccnc1` (stereo unspecified): the growth inhibition in assay [1] was 7.7%; in assay [2] it was -10.8%; in assay [3] it was -28.3%; in assay [4] it was 14.9%; in assay [5] it was -8.5%; in assay [6], -25.3%.

Consider `CC(C)N1CC(COc2cccc3ccccc23)OP1(=O)N(CCCl)CCCl` (stereo unspecified), for which the growth inhibition in assay [1] is 97% (active); in assay [2], 98.7% (active); in assay [3], 52%; in assay [4], 98.3% (active); in assay [5], 98.4% (active); in assay [6], 98.4% (active).
